# Experimental data: PubChem BioAssay
# Unmarked numbers belong to inactive results. No rule for the calls is given here.
# Target: Pantothenate synthetase (Mycobacterium tuberculosis (strain ATCC 25618 / H37Rv)) (UniProt P9WIL5)
# Experiment: Coupled enzyme confirmation of inhibitors against recombinant Mtb PanC (AID 375);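 also: 0% = full reaction with vehicle and 100% = no enzyme background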
# Conditions: coupled enzyme assay; at 10 µM, active compounds read high
# Sequence of Pantothenate synthetase (Mycobacterium tuberculosis (strain ATCC 25618 / H37Rv)) (P9WIL5 whole entry, looked up): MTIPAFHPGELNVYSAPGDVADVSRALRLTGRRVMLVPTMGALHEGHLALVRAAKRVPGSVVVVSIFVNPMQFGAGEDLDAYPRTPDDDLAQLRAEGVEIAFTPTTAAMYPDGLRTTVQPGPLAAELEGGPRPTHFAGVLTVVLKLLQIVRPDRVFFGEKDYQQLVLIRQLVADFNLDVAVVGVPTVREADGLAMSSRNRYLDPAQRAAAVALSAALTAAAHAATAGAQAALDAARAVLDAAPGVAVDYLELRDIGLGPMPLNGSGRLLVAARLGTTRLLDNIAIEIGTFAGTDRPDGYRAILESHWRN
row,SMILES,inhibition
1,Cc1cc2cc(CN(CC3CCCO3)C(=O)c3cnccn3)c(=O)[nH]c2cc1C (stereo not given),4%
2,CN1CCN(C(=O)CN(Cc2ccc(Cl)cc2)S(C)(=O)=O)CC1,4%
3,CCOC(=O)c1c(C)[nH]c(C(=O)CSc2nc3ccccc3o2)c1C,0%
4,O=c1c2[nH]c3cccc(Cl)c3c2ncn1CCN1CCCCC1,6%
5,Cc1cccc(C(=O)N2CCN(C(=O)c3cccc(C)c3)C(C)C2)c1 (stereo not given),0%
6,O=C(Nc1ncnc2sc3c(c12)CCCCC3)c1ccco1,10%
7,C=C1[C@@H](C)C2[C@H](Cc3ccccc3)NC(=O)[C@]23OC(=O)CC[C@H](O)CCC[C@H](C)C/C=C/[C@H]3[C@@H]1O (stereo not given in full),0%
8,CCOc1ncccc1C(=O)Nc1ccc2c(C)cc(=O)oc2c1,7%
9,CC(=O)Nc1ccc(NC(=O)C(C)Oc2ccccc2F)cc1 (stereo not given),0%
10,Cc1ccc(C)c(CSc2nnc(CCN)o2)c1,0%
11,O=C(NCc1cccs1)C1CC(c2ccccc2O)=NO1 (stereo not given),5%
12,Cc1cc(C)c(C#N)c(SCc2ccc(C#N)cc2)n1,0%
13,CCOC(=O)C1CCCN(C(=O)c2cc3c(C)nc4ccccc4c3o2)C1 (stereo not given),7%
14,CCN(CCNC(=O)C1CCN(S(=O)(=O)CC)CC1)c1ccccc1,2%
15,C=CCOC(=O)C(C#N)c1nc2ccccc2nc1N1CCN(Cc2ccccc2)CC1 (stereo not given),2%
16,Cc1ccccc1Nc1nc(N)nc(CSCc2c(C)noc2C)n1,0%
17,COc1ccc(Cn2nnnc2C(c2cccs2)N2CCOCC2)cc1 (stereo not given),3%
18,O=C(NCc1ccco1)c1csc(Nc2ccccc2Cl)n1,0%
19,CCN(C(C)=O)c1nnc(CSc2nc3ccccc3s2)s1,5%
20,COC(=O)CCn1nnc(-c2cccs2)n1,1%

row,SMILES,inhibition
1,N#Cc1ccc(CSc2nnc(-c3ccccn3)n2-c2ccccc2)cc1,0%
2,CC1(C)CC(=O)c2cnc(NC(=O)CCc3ccccc3)nc2C1,0%
3,COc1cc(Cn2c(-c3nonc3N)nc3ccccc32)ccc1C,0%
4,CCOc1ccc2c(c1)sc1nc(C(=O)OC)cc(=O)n12,0%
5,Cc1ccc(-n2c(=O)c(C#N)cc3c(=O)n4ccccc4nc32)cc1,0%
6,COC(=O)COc1nc(C)c(Br)c(OC)n1,0%
7,Cc1cc(C)nc(NC2=NCC(=O)N2c2ccccc2Br)n1,0%
8,Cc1[nH]c(=O)[nH]c(=O)c1S(=O)(=O)N(C)Cc1ccccc1,0%
9,O=C(NCc1cccs1)C1CC(=O)N(c2ccccc2)C1 (stereo not given),0%
10,CCOC(=O)c1ccc(NC(=O)CC2SC(=NC)N(C)C2=O)cc1 (stereo not given),2%
11,CCOCCCNC(=O)C1CCC(CNS(=O)(=O)c2cccc3nsnc23)CC1 (stereo not given),1%
12,O=C(Oc1ccc(Cl)cc1N1C(=O)CCC1=O)c1ccco1,6%
13,Cc1ccc(NC(=O)c2ccc(NS(=O)(=O)c3c(C)noc3C)cc2)cc1C,0%
14,CCC(=O)N(Cc1cc2c(C)ccc(C)c2[nH]c1=O)C1CCCCC1,0%
15,COc1ccc(N2CCN(c3ccc(N)cc3C#N)CC2)cc1,7%
16,Nc1nc(C2C(=O)CCCC2=O)cs1,0%
17,CCOc1ccccc1N1CC(O)=C(c2nc3ccccc3s2)C1=N,9%
18,CN(C)c1ccc(/C=C/C(O)=C2/C(=O)N(C)C3(C)CC2c2ccccc2O3)cc1 (stereo not given),0%
19,NC(=O)C1(N2CCCCC2)CCN(C(=O)Nc2ccccc2C(F)(F)F)CC1,1%
20,O=C(Nc1cccc(C(F)(F)F)c1)c1cccnc1N1CCCC1,4%
